Target: Follistatin-related protein 3 (Homo sapiens) (UniProt O95633)
Assay: FSTL3 binders on small-molecule microarrays, primary screen, biochemical, small-molecule microarray, 635 nm fluorescence (AID 1105);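 further: score merges emission near 667 nm and signal to noise per printed spot across three slides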
Conditions: FSTL3 binding, higher = more signal

Chain of Follistatin-related protein 3 (Homo sapiens) (O95633 whole entry, looked up): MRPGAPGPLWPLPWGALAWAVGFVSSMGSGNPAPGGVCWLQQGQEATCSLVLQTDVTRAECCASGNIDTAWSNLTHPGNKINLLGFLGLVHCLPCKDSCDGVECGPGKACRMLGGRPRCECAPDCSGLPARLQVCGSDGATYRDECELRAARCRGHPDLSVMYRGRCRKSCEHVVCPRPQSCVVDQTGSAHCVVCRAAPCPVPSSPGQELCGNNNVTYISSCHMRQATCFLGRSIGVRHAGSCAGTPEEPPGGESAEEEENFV

Row | SMILES | composite z-score
1 | COc1ccc([Si](C)(C)[C@@H]2[C@@H](CC(=O)N3Cc4ccccc4C[C@H]3CO)O[C@]3(C(=O)N(C)c4ccccc43)[C@H]2C)cc1 | 1.48
2 | O=C(N1CCCCC1)[C@@]1(CCS(=O)(=O)c2ccccc2)COC(c2ccc(OCCCO)cc2)=N1 | 0.348
3 | O=C1NC(=O)C2C1C=CC(C(O)CCc1ccccc1)N2Nc1ccc(Cl)cc1Cl (stereo not given) | 0.195
4 | C=CCC(OC(C)=O)[C@@H]1[C@@H](N(Cc2cc3ccccc3o2)C(=O)c2ccc(-c3ccccc3)cc2)c2cc(OCCCO)ccc2N1C(=O)c1ccc2ccccc2c1 (stereo not given in full) | 0.674
5 | CCOC(=O)C[C@H]1[C@H](OC(=O)Cc2ccc3c(c2)OCO3)[C@@H](NC(=O)Cc2ccc(OC)cc2)c2cc(OCCCO)ccc2N1C(=O)c1ccc2ccccc2n1 | -0.114
6 | COC(=O)c1c2oc(c1C(=O)OC)C(=O)N(Cc1ccccc1)Cc1cn(nn1)C[C@H](Cc1ccccc1)NC(=O)N[C@H](CO)CC2 | 0.111
7 | NC(N)=NCCCn1cc(CNC(=O)[C@@H](N)Cc2ccccc2)nn1 | 1.36
8 | NC(=O)N1C(=O)C2C(C1=O)C1C=C(CCCO)C2C(c2cccs2)N1Cc1cccc(OC(F)(F)F)c1 (stereo not given) | 0.211
9 | CCOC(=O)C[C@H]1[C@H](OC(=O)c2cc3ccccc3oc2=O)[C@@H](NC(=O)Cc2ccc(OC)cc2)c2cc(OCCCO)ccc2N1C(=O)c1ccc2ccccc2n1 | 0.889
10 | COCCOC(=O)N1C(=O)[C@@]2(c3cc(C#CC4=CCCCC4)ccc31)[C@H](c1ccc(OCCO)cc1)N1[C@H](c3ccccc3)[C@H](c3ccccc3)OC(=O)[C@H]1[C@@H]2C(=O)NC[C@H](O)c1ccccc1 | 1.49
11 | COC(=O)c1nc2oc1CC[C@@H](CO)NC(=O)N(C)Cc1cnnn1C[C@H](Cc1ccccc1)NC2=O | 0.228
12 | CN1C(=O)C2C=CC(C(O)COCc3ccccc3)N(N(c3ccccc3)c3ccccc3)C2C1=O (stereo not given) | 0.127
13 | COc1cc2c(cc1O)C(C)N(Cc1ccc([N+](=O)[O-])o1)CC2 (stereo not given) | 0.574
14 | C=CCOC(=O)[C@H]1[C@@H]2C(=O)O[C@@H](c3ccccc3)[C@@H](c3ccccc3)N2[C@@H](c2ccc(OCCOC(=O)[C@@H]3C[C@@H]4C(=O)N[C@@H](CCCCN(C)C)C(=O)N4[C@@H]3c3ccc(O)cc3)cc2)[C@]12C(=O)Nc1ccccc12 | 1.43
15 | CCOC(=O)C1=C[C@@H](c2ccccc2)N(S(=O)(=O)c2ccc(C)cc2)[C@H]1c1ccccc1Cl | 1.05
16 | C[N+](C)(C)CCCCCCNC(=O)[C@H]1C[C@H]2C(=O)NCC(=O)N2[C@H]1c1ccc(O)cc1 | 1.42
17 | COc1cc(CO)cc(I)c1O[C@H]1C=C(C(=O)NCCO)C[C@@H](NCc2ccc(F)cc2)[C@@H]1O | 0.991
18 | COC1OC[C@]2(C)[C@H]3C4=C(CN2C(=O)OC(C)(C)C)[C@H](C)C(CO)C(CO)C4CC[C@@H]13 (stereo not given in full) | 0.823

Row | SMILES | composite z-score
19 | O=C1O[C@H](c2ccccc2)[C@H](c2ccccc2)N2[C@H]1[C@@H](C(=O)Nc1nc3ccccc3s1)[C@]1(C(=O)Nc3ccc(C#CCCO)cc31)[C@H]2c1ccc(O)cc1 | 0.763
20 | C=CCC(OC(C)=O)[C@@H]1[C@@H](N(Cc2cc3ccccc3o2)C(=O)Cc2ccc(F)cc2)c2cc(OCCCO)ccc2N1C(=O)c1ccc2ccccc2c1 (stereo not given in full) | 0.331
21 | OCCCC1=CC(c2ccc(CN3CCCC3)cc2)N(Cc2sc3ccccc3c2Cl)CC1 (stereo not given) | 0.854
22 | O=C1O[C@H](c2ccccc2)[C@H](c2ccccc2)N2[C@H]1[C@@H](C(=O)N1CCN(c3ncccn3)CC1)[C@]1(C(=O)Nc3ccc(C#CC4(O)CCCCCC4)cc31)[C@H]2c1ccc(OCCO)cc1 | 1.21
23 | O=C1C2C=CC(C(O)c3ccc(Br)cc3)N(Nc3ccccc3F)C2C(=O)N1c1ccccc1 (stereo not given) | 0.0807
24 | COCCOC(=O)N1C(=O)[C@@]2(c3cc(C#CCC(C(=O)OC)C(=O)OC)ccc31)[C@H](C(=O)N1CCc3cc(OC)c(OC)cc3C1)[C@H]1C(=O)O[C@H](c3ccccc3)[C@H](c3ccccc3)N1[C@@H]2c1ccc(OCCO)cc1 | 1.3
25 | CC(CO)N1C(=O)[C@@H]2[C@H]3C(=O)OCC=C[C@H]3OC23C=CCN(CCN2CCOCC2)C(=O)[C@@H]13 (stereo not given in full) | 0.152
26 | C=C(COC)C(=O)CC[C@@H](OC(=O)c1cccnc1)c1ccc(OCCO)cc1 | 0.847
27 | COC(=O)[C@@]1(Cc2ccc(OC)cc2)[C@H]2c3cc(C(=O)N4CCCC4)n(Cc4cccc5ccccc45)c3C[C@H]2CN1C(=O)c1ccccc1 | 0.293
28 | CC(C)(C)OC(=O)CC[C@@]1(C(=O)NCc2ccccc2)N=C(c2ccc(OCCCO)cc2)O[C@@H]1c1ccccc1N=[N+]=[N-] | 1.26
29 | C=CC[C@@]1(C(=O)N2CCOCC2)N=C(c2ccc(OCCCO)cc2)O[C@@H]1c1ccccc1CN=[N+]=[N-] | 1.05
30 | COC(=O)[C@@]1(Cc2ccc(F)cc2)[C@H]2c3cc(C(=O)N4CCCC4)n(CCc4ccc(O)c(O)c4)c3C[C@H]2CN1C(=O)c1ccccc1 | -0.457
31 | CCOC(=O)C[C@H]1[C@H](OC(=O)c2cc3ccccc3oc2=O)[C@@H](NC(=O)c2ccc(-c3ccccc3)cc2)c2cc(OCCCO)ccc2N1C(=O)c1ccc2ccccc2n1 | 1.06
32 | COc1ccc([Si](C)(C)[C@H]2[C@H](CCn3cc([C@H](O)c4ccccc4)nn3)O[C@@]3(C(=O)N(Cc4ccc(N5C(=O)c6cccc7cccc5c67)cc4)c4ccccc43)[C@@H]2C)cc1 | -0.617
33 | C[C@@H]1NC(=O)[C@@]23C(=O)N[C@@H](Cc4ccccc4)C2[C@H](C)[C@@]2(C)O[C@H]2C3/C=C/C/C=C\CNC(=O)[C@@H]2CCCN2C1=O (stereo not given in full) | -0.165
34 | COC(=O)[C@@]1(Cc2ccccc2)[C@H]2c3cc(C(=O)N(C)C)n(Cc4c(CO)[nH]cc(C)c4=O)c3C[C@H]2CN1C(=O)c1ccccc1 | -0.237
35 | COC(=O)CCCCCCC(=O)Nc1ccc(NC(=O)CCCC[P+](c2ccccc2)(c2ccccc2)c2ccccc2)cc1 | 0.955

From PubChem BioAssay
